The nature of assay [1]: Nuclear factor erythroid 2-related factor 2/antioxidant responsive element (Nrf2/ARE) small molecule agonists: qHTS cell viability counter screen in human keratinocytes (AID 1919968; active = well fitted curve in the direction sought with a large enough effect in the repeat runs; an effect the other way counts as inactive or inconclusive; note: nearly all actives have a fitted effect of over 55% in size; note: potency is the fitted concentration of half-maximal effect). In outline:
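Stably transfected HaCaT (KeratinoSens), 1,500/well. Test agents in DMSO were applied for 23 h, 37 C/5% CO2. CellTiter-Fluor was incubated 1 h before the fluorescence read.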
(qHTS replaces the single test concentration by a dilution series.)

A short description of assay [2]: Nuclear factor erythroid 2-related factor 2/antioxidant responsive element (Nrf2/ARE) small molecule agonists: luciferase reporter gene qHTS assay in human keratinocytes (AID 1919969; note: nearly all actives have a fitted effect of over 35% in size; note: potency is the fitted concentration of half-maximal effect). (In general: In a reporter assay the amount or activity of a reporter protein is the signal.)
Assay [3] addresses KiSS-1 receptor (Homo sapiens) (UniProt Q969F8). The assay is described as follows: Human kisspeptin (KISS1R) small molecule agonists, calcium flux assay in KISS1R-HEK293 cells (AID 1920064; active = well fitted curve in the direction sought with a large enough effect in the repeat runs; an effect the other way counts as inactive or inconclusive). In outline:
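After overnight (18 h) culture at 37 C/5% CO2, human KISS1R-HEK293 cells received calcium dye for 1 h, then test compound; emission at 540 nm (excitation 480 nm) was tracked for 3 min.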
On the technique in general: Calcium assays in cells follow changes in intracellular calcium, usually with a dye or a luminescent sensor.

The nature of assay [4]: G protein-coupled receptor (GPCR) small molecule agonists, calcium flux assay: HEK293 wild type cell line counter screen (AID 1920065). Summed up: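 Following 18 h incubation at 37 C/5% CO2, plates got calcium dye for 1 h; compounds, ATP or DMSO were then pinned in and fluorescence followed kinetically (480/540 nm).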
Assay [5] is described as follows: p53 small molecule agonists, cell-based qHTS assay with rat liver microsomes (AID 1963578). Summed up:
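Agonist mode in p53RE-bla reporter cells, with compounds co-incubated 16 h at 37 C alongside 0.5 mg/mL rat liver microsomes and 0.5 mg/mL NADPH (final), followed by a 2 h LiveBLAzer detection step.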

The target in assay [6] is Muscarinic acetylcholine receptor M1 (Homo sapiens) (UniProt P11229). The assay is described as follows: Cholinergic receptor muscarinic 1 (CHRM1) small molecule agonists, cell-based qHTS assay (AID 1963589). Note: nearly all actives have a fitted effect of over 35% in size. In outline:
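Kinetic fluorescence (1 s intervals) of calcium-sensitive dye in human M1 CHO cells after compound addition; cells pre-incubated 18 h at 37 C/5% CO2 and dye-loaded 1 h.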

Assay [7] concerns the target Beta-2 adrenergic receptor (Homo sapiens) (UniProt P07550). The assay is described as follows: Adrenergic beta2 receptor (ADRB2) small molecule antagonists, cell-based qHTS assay (AID 1963592). Note: nearly all actives have a fitted effect of over 50% in size. Note: potency is the fitted concentration of half-maximal effect. Summed up: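 Assay format: CHO-ADRB2 cells, 18-20hr seeding at 37C/5% CO2, then compound plus 1nM isoproterenol agonist mix for 0.5hr RT. Homogeneous time-resolved fluorescence cAMP detection after 1hr, expressed as 665/615 nm ratio.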

The target of assay [8] is D(2) dopamine receptor (Homo sapiens) (UniProt P14416). Description: Dopamine D2 receptor (DRD2) small molecule agonists, cell-based qHTS assay (AID 1963594). Note: nearly all actives have a fitted effect of over 35% in size. In outline:
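cAMP accumulation in DRD2-HEK293 cells measured by HTRF after 1 h detection; compounds added 10 min before NKH477 (200nM […]) forskolin-analogue stimulation, 30 min at room temperature, with Ro20-1724 present at 0.1 mM final.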

The target is the same in assay [9]. The assay is described as follows: Dopamine D2 receptor (DRD2) small molecule antagonists, cell-based qHTS assay (AID 1963595; active = well fitted inhibition curve with a large enough effect in the signal ratio in the repeat runs, with a control signal flat; the % refers to the signal ratio). Summed up: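 HEK293 cells stably expressing DRD2, preincubated with 0.1 mM Ro20-1724 and compounds 10 min, were stimulated with 200 nM NKH477 plus 12 nM quinpirole for 30 min at room temperature; cAMP measured by HTRF (665/620 nm).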

Assay [10] is described as follows: p53 small molecule agonists, cell-based qHTS assay with human liver microsomes: qHTS cell viability counter screen (AID 1963579). Note: nearly all actives have a fitted effect of over 45% in size. Note: potency is the fitted concentration of half-maximal effect. Summed up:
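Metabolically activated exposure: compounds, human liver microsomes and NADPH (0.5 mg/mL final apiece) were added to p53RE-bla cells seeded 5 h earlier, left 16 h at 37 C, and then assessed for viability by CellTiter-Glo luminescence.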

Assay [11] can be described thus: p53 small molecule agonists, cell-based qHTS assay: qHTS cell viability counter screen (AID 1963581). Note: nearly all actives have a fitted effect of over 45% in size. Summed up:
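qHTS counter screen: 16 h compound exposure at 37 C of p53RE-bla HCT-116 cells (4,000 per well, seeded 5 h prior), cell viability by ATP luminescence.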

Assay [12] deals with 5-hydroxytryptamine receptor 2A (Homo sapiens) (UniProt P28223). The assay is described as follows: 5-hydroxytryptamine receptor 2A (HTR2A) small molecule antagonists, cell-based qHTS assay (AID 1963586). Note: nearly all actives have a fitted effect of over 45% in size. Summed up:
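CHO cells stably expressing human HTR2A were plated for 18 h at 37 C, then loaded with calcium dye for 1 h. Compounds were preincubated 5 min at room temperature before DOI (4 nM solution) was added. Kinetic fluorescence was read for 3 min.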

The target in assay [13] is Muscarinic acetylcholine receptor M1 (Homo sapiens) (UniProt P11229). The assay is described as follows: Cholinergic receptor muscarinic 1 (CHRM1) small molecule antagonists, cell-based qHTS assay (AID 1963588). Note: nearly all actives have a fitted effect of over 40% in size. Note: potency is the fitted concentration of half-maximal effect. Summed up:
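Compounds were tested at 15 concentrations in three independent runs. Dye-loaded CHRM1-CHO cells were exposed 5 min at room temperature before stimulation by acetylcholine added at 50nM. Intracellular calcium was read kinetically on FDSS for 3 min.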

Assay [14] is described as follows: p53 small molecule agonists, cell-based qHTS assay with rat liver microsomes: qHTS cell viability counter screen (AID 1963580). Note: nearly all actives have a fitted effect of over 45% in size. Summed up: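 Rat liver microsome (0.5 mg/mL final) and NADPH (0.5 mg/mL final) co-incubation with compounds for 16 h at 37 C on HCT-116 p53RE-bla cells; cytotoxicity taken from intracellular ATP luminescence.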
Assay [15] is described as follows: p53 small molecule agonists, cell-based qHTS assay (AID 1963582; active = well fitted activation curve with a large enough effect in the signal ratio in the repeat runs, not every such curve was filed as active; the % refers to the signal ratio). Summed up:
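Measured: fluorescence from cleaved LiveBLAzer substrate. System: p53RE-bla cells, 16 h compound treatment at 37 C, 2 h substrate step at room temperature.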

For assay [16], the target named is 5-hydroxytryptamine receptor 2A (Homo sapiens) (UniProt P28223). Description: 5-hydroxytryptamine receptor 2A (HTR2A) small molecule agonists, cell-based qHTS assay (AID 1963587). Note: nearly all actives have a fitted effect of over 30% in size. Note: potency is the fitted concentration of half-maximal effect. In outline:
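Kinetic calcium-flux fluorescence (2 min, 1 sec intervals) after compound addition in agonist mode. HTR2A-CHO cells were cultured 18 h, then dye-loaded 1 h at 37 C.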

Assay [17] is described as follows: cAMP Responsive Elements (CRE) small molecule agonists, cell-based qHTS assay (AID 1963590). Summed up:
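Test agents in DMSO were incubated 3 h at 37 C/5% CO2 with CRE-bla HEK 293T cells seeded 18 h earlier; LiveBLAzer B/G FRET substrate was added and read after 2 h at room temperature.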

Assay [18] can be described thus: cAMP Responsive Elements (CRE) small molecule antagonists, cell-based qHTS assay (AID 1963591; active = well fitted inhibition curve with a large enough effect in the signal ratio in the repeat runs, not every such curve was filed as active; the % refers to the signal ratio). Summed up:
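Reporter line CRE-bla HEK 293T in dialyzed-FBS DMEM; cells preincubated 18 h, treated 3 h with compound plus NKH477 (0.25 uM final); LiveBLAzer FRET, 2 h RT.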

Assay [19] concerns the target Beta-2 adrenergic receptor (Homo sapiens) (UniProt P07550). Description: Adrenergic beta2 receptor (ADRB2) small molecule agonists, cell-based qHTS assay (AID 1963593).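 Note: CHO cells stably overexpressing human ADRB2.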 Summed up:
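CHO cells stably over-expressing ADRB2 were plated overnight at 37C, then dosed with compounds plus a stimulation mix containing 100uM IBMX and 25uM Ro-20-1724 for 0.5hr at room temperature. cAMP was measured by HTRF competition, 1hr.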

A number with no mark means an inactive call. Records with an inconclusive call do not appear. The source made the active and inactive calls. Unless noted, calls come from the whole dose curve.

Chain of Beta-2 adrenergic receptor (Homo sapiens) (P07550 whole entry, looked up): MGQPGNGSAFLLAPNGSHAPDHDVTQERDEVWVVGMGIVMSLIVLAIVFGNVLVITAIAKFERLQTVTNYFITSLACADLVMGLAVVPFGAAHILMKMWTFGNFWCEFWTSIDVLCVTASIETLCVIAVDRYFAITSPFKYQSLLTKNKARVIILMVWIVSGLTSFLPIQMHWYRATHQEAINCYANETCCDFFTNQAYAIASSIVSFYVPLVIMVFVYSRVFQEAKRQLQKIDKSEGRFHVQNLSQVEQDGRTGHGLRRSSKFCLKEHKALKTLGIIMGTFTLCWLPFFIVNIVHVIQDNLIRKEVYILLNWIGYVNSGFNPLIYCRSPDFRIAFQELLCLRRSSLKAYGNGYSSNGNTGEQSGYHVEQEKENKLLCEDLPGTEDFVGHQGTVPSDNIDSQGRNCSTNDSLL
Chain of KiSS-1 receptor (Homo sapiens) (Q969F8 whole entry, looked up): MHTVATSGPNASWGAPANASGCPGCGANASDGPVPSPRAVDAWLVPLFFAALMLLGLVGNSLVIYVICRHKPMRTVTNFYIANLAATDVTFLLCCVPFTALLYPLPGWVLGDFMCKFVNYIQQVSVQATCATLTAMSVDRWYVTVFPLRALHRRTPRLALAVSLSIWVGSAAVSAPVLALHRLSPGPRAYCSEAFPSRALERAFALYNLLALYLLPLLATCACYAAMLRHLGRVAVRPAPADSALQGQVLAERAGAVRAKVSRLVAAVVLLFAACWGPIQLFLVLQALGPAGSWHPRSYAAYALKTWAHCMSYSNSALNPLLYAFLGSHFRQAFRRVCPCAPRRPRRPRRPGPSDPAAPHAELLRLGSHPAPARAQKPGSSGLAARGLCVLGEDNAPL
Chain of D(2) dopamine receptor (Homo sapiens) (P14416 whole entry, looked up): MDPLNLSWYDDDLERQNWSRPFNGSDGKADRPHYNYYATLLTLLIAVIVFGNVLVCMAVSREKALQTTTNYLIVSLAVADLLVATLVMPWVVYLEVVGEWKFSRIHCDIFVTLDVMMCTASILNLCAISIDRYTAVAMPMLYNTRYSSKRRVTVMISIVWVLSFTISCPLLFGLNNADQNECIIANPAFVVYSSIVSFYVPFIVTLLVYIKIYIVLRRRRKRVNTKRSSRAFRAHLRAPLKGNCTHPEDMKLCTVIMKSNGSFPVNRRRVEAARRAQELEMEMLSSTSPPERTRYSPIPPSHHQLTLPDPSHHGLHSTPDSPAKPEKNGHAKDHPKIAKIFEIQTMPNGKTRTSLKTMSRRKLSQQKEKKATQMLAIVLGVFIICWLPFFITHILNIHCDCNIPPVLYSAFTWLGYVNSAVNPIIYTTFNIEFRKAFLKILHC
Chain of Muscarinic acetylcholine receptor M1 (Homo sapiens) (P11229 whole entry, looked up): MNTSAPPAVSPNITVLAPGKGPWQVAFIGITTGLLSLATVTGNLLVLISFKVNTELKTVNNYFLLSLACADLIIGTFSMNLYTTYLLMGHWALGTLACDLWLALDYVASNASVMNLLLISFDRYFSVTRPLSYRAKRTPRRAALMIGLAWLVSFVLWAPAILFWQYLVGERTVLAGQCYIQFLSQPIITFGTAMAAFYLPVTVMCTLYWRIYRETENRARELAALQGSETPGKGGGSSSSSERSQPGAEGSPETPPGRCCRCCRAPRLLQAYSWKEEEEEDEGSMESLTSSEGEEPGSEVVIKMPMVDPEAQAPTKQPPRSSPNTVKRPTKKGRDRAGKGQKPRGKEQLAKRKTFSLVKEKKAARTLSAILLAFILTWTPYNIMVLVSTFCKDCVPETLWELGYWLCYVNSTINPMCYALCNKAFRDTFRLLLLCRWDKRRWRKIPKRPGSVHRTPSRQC
Chain of 5-hydroxytryptamine receptor 2A (Homo sapiens) (P28223 whole entry, looked up): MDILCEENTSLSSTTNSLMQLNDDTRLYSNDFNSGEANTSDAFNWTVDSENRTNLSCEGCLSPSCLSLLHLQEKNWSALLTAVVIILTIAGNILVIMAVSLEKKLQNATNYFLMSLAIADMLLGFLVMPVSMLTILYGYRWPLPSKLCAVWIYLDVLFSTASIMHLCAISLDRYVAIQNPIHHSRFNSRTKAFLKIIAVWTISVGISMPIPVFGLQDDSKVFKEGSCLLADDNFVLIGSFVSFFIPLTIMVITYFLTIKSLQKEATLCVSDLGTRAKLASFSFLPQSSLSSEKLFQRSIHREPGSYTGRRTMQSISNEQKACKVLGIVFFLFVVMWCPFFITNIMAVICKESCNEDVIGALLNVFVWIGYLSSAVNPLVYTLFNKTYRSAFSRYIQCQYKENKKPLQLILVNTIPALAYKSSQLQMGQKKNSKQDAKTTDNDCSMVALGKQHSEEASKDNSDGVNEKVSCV

With `CC1(C)CCC(C)(C)c2cc(C(=O)Nc3ccc(C(=O)O)cc3)ccc21`, the Potency result in assay [1], in [2], in assay [3], in assay [4], in [5] and in assay [6] was “inactive” in each case. Also, the Potency entry in [7], in assay [8] and in assay [9] was “inactive” in each case.

In the case of `CN[C@H]1CC[C@@H](c2ccc(Cl)c(Cl)c2)c2ccc(S(N)(=O)=O)cc21`, the results for the Potency in assay [1] and in assay [7] were 61.1 µM (active) and 48.6 µM (active), respectively. Also, the Potency result in assay [2], in assay [3], in [4], in [10], in assay [11] and in assay [12] was “inactive” each time. Also, in assay [6], the Potency entry was “inactive”.

For `Cc1cc2c(C(C)C)c(O)c(O)c(C=O)c2c(O)c1-c1c(C)cc2c(C(C)C)c(O)c(O)c(C=O)c2c1O`, the Potency is 10.6 µM (active) in [1] and 17.8 µM (active) in assay [10]. Further, the Potency result in assay [2], in [3], in assay [4], in assay [5], in [13] and in [6] was “inactive” throughout. In addition, the Potency entry in assay [7] and in [8] was “inactive” in each case.

Turning to `CC1(C)C(=O)NC(=O)N1CO`, the Potency entry in assay [1], in assay [2], in assay [3], in [4], in [5] and in assay [10] was “inactive” each time. Moreover, the Potency result in [14], in assay [15], in assay [12], in assay [16], in assay [13] and in assay [6] was “inactive” throughout. Further, the Potency entry in [17], in [18], in assay [7], in [19], in assay [8] and in assay [9] was “inactive” in each case.

On to `CC[N+](CC)(CC)CCOC(=O)C(C1CCCC1)C1CCCC1`, for which the Potency result in assay [1], in assay [2], in assay [3], in assay [4], in assay [10] and in assay [14] was “inactive” each time. Also, the Potency entry in assay [11], in [12], in assay [16], in [6], in assay [7] and in assay [19] was “inactive” in each case. Besides, the Potency result in assay [8] and in assay [9] was “inactive” throughout. In addition, in [13], the Potency was 0.0016 µM (active).

Take `CC(C)c1ccc(O)c(C(C)C)c1`: the Potency result in [1], in assay [3], in assay [4], in [5], in assay [14] and in assay [11] was “inactive” throughout. The Potency result in assay [13], in assay [6], in [7], in assay [8] and in [9] was “inactive” in each case. Moreover, the Potency was 68.6 µM (active) in assay [2] and 54.9 µM (active) in assay [16].

With `NCc1ccccc1`, the Potency result in assay [1], in [2], in [3], in [4], in [5] and in assay [10] was “inactive” in each case. The Potency entry in assay [14], in assay [11], in assay [12], in assay [16], in assay [13] and in assay [6] was “inactive” each time. Also, the Potency result in [18], in assay [7], in assay [19], in assay [8] and in [9] was “inactive” each time.
